This is a sample that favours compounds with a hit; in the whole collection about 3.7% have one here.
Anthrax LF prot – Bacillus anthracis LF protease inhibitors, primary screen, biochemical, multiplex microsphere, MLPCN library; Lethal factor (Bacillus anthracis), P15917; multiplex microsphere protease cleavage assay; inhibition, % at 10 µM; 360,000 compounds, 0.12% hits; AID 588501, 2011
BoNT-F LC inh – BoNT/F light chain protease inhibitors, primary screen, biochemical, flow cytometry, MLPCN library; Botulinum neurotoxin type F light chain protease (Clostridium botulinum); Multiplex microsphere protease cleavage assay; 360,000 compounds, 0.22% hits; inhibition, % at 10 µM; in the data active = inhibition above about 35%, passing the limit was not always enough; inconclusive = no clear call, values can overlap the other calls
BoNT A protease – BoNT/A light chain protease inhibitors, primary screen, biochemical, flow cytometry, MLPCN library | Botulinum neurotoxin type A light chain protease (Clostridium botulinum A str. ATCC 3502) | multiplex microsphere protease substrate cleavage | inhibition, % at 10 µM | 360,000 compounds, 0.17% hits | AID 588499, 2011
Bead autofluor – counter-screen for toxin protease inhibitors: compound fluorescence. compound autofluorescence counterscreen, microsphere flow cytometry; hits give high values. 360,000 compounds, 3.1% hits. fluorescence intensity (concentration not given with the values); in the data active = fluorescence intensity above about 16000; inconclusive = no clear call, values can overlap the other calls
MazEF act – activators of E. coli MazEF toxin-antitoxin RNase, primary screen, biochemical, fluorescence, uHTS; Endoribonuclease toxin MazF (Escherichia coli (strain K12)), P0AE70; FAM/BHQ RNA-DNA oligo cleavage fluorescence, 5 h; activation, % at 20 µM; 350,000 compounds, 0.32% hits; in the data active = activation above about 50%
Target sequence (P0AE70 whole entry, looked up): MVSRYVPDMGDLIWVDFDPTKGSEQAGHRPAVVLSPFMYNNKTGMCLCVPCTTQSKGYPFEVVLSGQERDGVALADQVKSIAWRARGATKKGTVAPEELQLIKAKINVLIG
Each line names hits and unclear results; the compound was inactive in the other large screens. Rule as the data show it, unless noted: active = inhibition above about 30%; inconclusive = no clear call, values can overlap the other calls; inactive = below that.

O=C(Cc1ccc([N+](=O)[O-])cc1)NCc1ccncc1	none
N#C/C(C(N)=O)=C1/CCCN1Cc1ccccc1	BoNT-F LC inh inconclusive
CCOC(=O)c1[nH]c(C)c(C(=O)N2CCN(c3cccc(Cl)c3)CC2)c1C	Bead autofluor 19964
CCCc1cc(=O)[nH]c(SCC(=O)Nc2cccc(S(=O)(=O)N3CCCCC3)c2)n1	none
Cc1cccc(CN2C(=O)N/C(=C/c3ccc(C)s3)C2=O)c1	MazEF act 190
Cc1csc(NC(=O)CSc2nc3ccccc3c(=O)[nH]2)n1	none
COc1ccccc1NC1=C(NC(C)=O)C(=O)c2ccccc2C1=O	MazEF act 217.8
COc1ccc(N(CC(=O)N/N=C/c2ccc(-c3ccc([N+](=O)[O-])cc3)o2)S(=O)(=O)c2ccc(C)cc2)cc1Cl	Anthrax LF prot 44, BoNT-F LC inh 42, BoNT A protease 56
CCCC(=O)Nc1ccc(C(=O)NCC2CCCO2)cc1 (configuration not stated)	Bead autofluor 24245
CCNC(=O)C1(C)CCN(C(=O)c2cccc(C(F)(F)F)c2)C1 (configuration not stated)	none (no result: MazEF act)
CC1Cc2ccccc2N1CC(=O)Nc1cc(S(=O)(=O)N2CCOCC2)ccc1Cl (configuration not stated)	none
O=C(NCc1ccco1)c1ccc2sc([C@@H]3O[C@H](CO)[C@@H](O)[C@H]3O)nc2c1	none (no result: MazEF act)
CC1(c2nnnn2-c2ccc3c(c2)OCCO3)CCC(=O)N1CCc1c[nH]c2ccccc12 (configuration not stated)	none (no result: MazEF act)
Cc1c2cnn(CC(=O)NCCCN3CCCCC3C)c(=O)c2c(C)n1Cc1ccccc1 (configuration not stated)	Bead autofluor 18388
Clc1ccc(-c2nnc3sc(-c4ccc(Br)o4)nn23)cc1	MazEF act active
CCOc1ccc(N2C(=O)CCC2=O)cc1	none
CCn1c(SCC(=O)c2cccs2)nnc1-c1cccs1	none
CC(OC(=O)c1ccc([N+](=O)[O-])s1)C(=O)NC1CCCCC1C (configuration not stated)	none
CCOc1ccc(C(=O)NCCc2cnc[nH]2)cc1	BoNT-F LC inh 50
CN1C[C@@H]2[C@@H]3C(=O)N(C)C(=O)[C@@H]3[C@](C)(C1=O)N2C(=O)c1ccccc1	none
CCOc1cc(/C=N/NC(=O)Cn2nc([N+](=O)[O-])cc2C)cc(Br)c1OCc1ccccc1C	Bead autofluor 16860
CCCC[C@@H]1CNC(=O)C(=O)N1CCCC	none (no result: MazEF act)
Cc1noc(C)c1C(=O)N1CCC1(C)C(=O)NS(=O)(=O)c1ccccc1C(F)(F)F (configuration not stated)	none (no result: MazEF act)
CCCCn1c(N(CCOC(C)=O)C(C)=O)nc2ccccc21	Bead autofluor 19843
CC1CCCCC1NC(=O)CCn1c(=O)oc2ccccc21 (configuration not stated)	none
Cc1ccccc1-n1c(=O)c(C#N)cc2c(=O)n3ccccc3nc21	BoNT A protease inconclusive, Bead autofluor 21339
O=C(NCC1CCCO1)c1cc2n(n1)C(C(F)(F)F)CC(c1ccc(Br)cc1)N2 (configuration not stated)	BoNT A protease inconclusive, Bead autofluor 20177
COc1cc(C)ccc1S(=O)(=O)NC(=O)C1(C)CCN1C(=O)Cc1ccc(Cl)cc1Cl (configuration not stated)	none (no result: MazEF act)
CCOc1ccc(CCNS(=O)(=O)c2c(C)nc3sccn3c2=O)cc1OCC	none (no result: MazEF act)
O=C(COC(=O)c1ccc2c(c1)OCCO2)Nc1cc(Cl)ccc1Cl	MazEF act 53
COCc1nc2ccccc2n1Cc1cccc(C)c1	Bead autofluor 16897
COc1ccc(Cl)cc1C(=O)O/N=C(\N)c1ccc(Cl)cc1	none
Oc1ccc(Cl)cc1C1=Nc2ccccc2N=C(c2ccco2)C1	MazEF act 113
CCSc1ccc([C@@H]2[C@H]3C(=O)N(CC)C(=O)[C@H]3[C@]3(C(=O)OC)CCCCN23)cc1	Bead autofluor 21568
CCOC(=O)C1=C[C@@H](C(C)(C)C)N(S(=O)(=O)c2ccc(C)cc2)[C@H]1c1ccc(OC)cc1	none (no result: MazEF act)
CCCS(=O)(=O)Nc1c(C(=O)OC)[nH]c2ccccc12	none
O=C(NC(=O)c1c(F)cccc1F)Nc1cccc(Oc2ncc(Cl)cn2)c1	none
CC(C)CC(=O)NC(Nc1ccccc1F)C(Cl)(Cl)Cl (configuration not stated)	none
O=C(Nc1cccnc1)C1Cc2c(-c3ccco3)ccnc2O1 (configuration not stated)	none (no result: MazEF act)
Cc1ccc(S(=O)(=O)c2c(N)n(/N=C/c3ccco3)c3nc4ccccc4nc23)cc1	Bead autofluor 20865
Cc1nc2ccc3[nH]snc3c2n1	Bead autofluor 23032
COc1ccc(N2CCN(C(=O)C3CCC(Cn4c(=S)[nH]c5ccccc5c4=O)CC3)CC2)cc1 (configuration not stated)	Bead autofluor 17035
COCCCNC(=S)NNC(=O)c1cccnc1	Bead autofluor 20168
COc1ccc(Cc2c(C3CCCCC3)nc3c(C)cc(Br)cn23)c(C)c1	none (no result: MazEF act)
CCN(CC)c1ccc(/C=C/C(=O)c2ccc(Br)cc2)cc1	Anthrax LF prot 42, BoNT-F LC inh 81, BoNT A protease 62, Bead autofluor 30707
COc1ccc(OC)c(NC=C2C(=O)OC(C)(C)OC2=O)c1	none
Nc1nonc1-c1noc(CCCOc2ccc(Cl)cc2Cl)n1	BoNT A protease inconclusive, Bead autofluor 22747
Cc1cccc(C)c1-n1nnnc1SCC(=O)c1c(N)n(C2CC2)c(=O)[nH]c1=O	MazEF act 55
CCOC(=O)N1CCC(NC(=O)CCc2c(C)nc3c(c(C)nn3C(C)(C)C)c2C)CC1	Bead autofluor 21418
CCCC(C(=O)NCc1ccccc1)N(C(=O)Cn1nnc(-c2cccs2)n1)c1ccc2c(c1)OCCO2 (configuration not stated)	none
COc1cccc(NC(=O)Nc2cc(C)ccc2OC)c1	none
O=C(NCc1ccccc1)C1(c2ccccc2)CCN(S(=O)(=O)c2ccccc2)CC1	Bead autofluor 16987
CCOC(=O)Cc1csc(NC(=O)COc2ccc(C)cc2)n1	none
O=C(NCCc1ccccc1)c1noc2c1CCc1ccccc1-2	Bead autofluor 17456
COc1ccc(CC(=O)Nc2ccc(S(=O)(=O)N(C)C)cc2)cc1OC	none
O=C(NCCc1ccccc1)c1cnc(Cl)c(Cl)c1	Anthrax LF prot 35.3
Cc1nc2ncnn2c(C)c1CCC(=O)NCc1ccccc1	Bead autofluor 20501
COc1ccccc1N1CCN(c2cc(=O)n(-c3ccc(Br)cc3)c(=O)[nH]2)CC1	Bead autofluor 21225
CNC(=O)C[C@@H]1C(=O)N(C2CCCCC2)CC1(C)C	none
COCC1OC(OC(C)C(O)c2cnc3nc(N)[nH]c(=O)c3n2)C(O)C(OC)C1O (configuration not stated)	none (no result: MazEF act)
O=C(Nc1ccccc1N1CCOCC1)c1ccc(N2CCOCC2)c([N+](=O)[O-])c1	none
COc1ccc(C(=O)C[N+]2(C)CCOCC2)cc1	BoNT-F LC inh 46
Cc1nc(NC(=O)COC(=O)CCS(=O)(=O)c2ccccc2Cl)c(Cl)cc1Cl	BoNT A protease inconclusive, Bead autofluor 20461
